CF NFkB block: inhibitors of PAF-induced NF-kB signaling, primary screen, cell-based, GFP fluorescence, uHTS. 0.86% of 360,000 active. AID 588850, 2011. inhibition, % at 5 µM. KKLEB NF-kB-GFP reporter, GFP fluorescence overnight;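 active = at least 50% inhibition at 5 µM, scaled per plate between neutral and stimulator controls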;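 also: PAF is a Pseudomonas aeruginosa culture filtrate used as stimulus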
Peg3 prom inh-1: Peg3 promoter-driven luciferase inhibitors, primary screen, cell-based, HeLa, luciferase luminescence; HeLa PEG-Prom luciferase reporter, overnight; inhibition, % at 20 µM; 1.7% of 360,000 active;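 active = inhibition of at least 50% at 20 µM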
TRPM1 prom inh: inhibitors of MITF-dependent TRPM1 promoter reporter, primary screen, cell-based, SK-MEL-5, single point, luciferase | SK-MEL-5 TRPM1 promoter luciferase, 24 h | inhibition, % at 12.5 µM | 0.83% of 330,000 active;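 active = mean inhibition across replicates of 60% or more, whatever share of single replicates reaches that level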
KKLEB tox: cytotoxicity in KKLEB CF airway cells, primary screen, cytotoxicity control for CF NF-kB inhibitor project, cell-based, uHTS, fluorescence assay plates. KKLEB CF airway cells viability, ATPlite luminescence, overnight; active compounds read low; cells stimulated with P. aeruginosa culture filtrate. activity change (cytotoxicity), % at 5 µM. 0.36% of 360,000 active. AID 602141, 2011;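 active = corrected activity change at or below -50% at 5 µM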
HIF-2a inh: HIF-2a reporter inhibitors, primary screen, luminescence, 786-0 RCC cells | 0.72% of 360,000 active | inhibition, % at 18.8 µM | 786-0 RCC cells HIF-2a reporter, luciferase luminescence, overnight | AID 624352, 2012;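 active = inhibition of the luminescence signal of 40% or more relative to plate controls, in a single-dose primary screen at 18.75 µM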
Shn3 3UTR inh: reduction of Shn3 3'UTR firefly luciferase signal, primary screen, Schnurri-3 inhibitor project, cell-based, Clone20 osteoblasts, set 2 | Clone20 osteoblast Shn3 3'UTR firefly luciferase, 24 h | inhibition, % at 12.5 µM | 0.52% of 360,000 active;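 active = mean inhibition of at least 75% with every replicate also reaching 75%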
Peg3 prom inh-2: Peg3 promoter reporter inhibitors, retest, confirmation, cell-based, HeLa, luciferase reporter, single concentration; shares compounds with Peg3 prom inh-1; HeLa PEG-Prom luciferase reporter, luminescence, overnight; inhibition, % at 20 µM; 84% of 1,300 active; AID 602417, 2012;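 active = at 20 µM dose, 40% or more inhibition averaged across four replicates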
Mdm2-MdmX confirm: retested Mdm2-MdmX interaction blockers, confirmation, cell-based, luminescence, single concentration, set 2; AID 504601, 2011; shares compounds with HIF-2a inh; inhibition, % at 8 µM; 99% of 740 active; SaOS-2 split-luciferase Mdm2/MdmX complementation;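 active = mean inhibition of the luminescence signal across two replicates at or above 26 percent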
Target sequence (O15151 whole entry, looked up): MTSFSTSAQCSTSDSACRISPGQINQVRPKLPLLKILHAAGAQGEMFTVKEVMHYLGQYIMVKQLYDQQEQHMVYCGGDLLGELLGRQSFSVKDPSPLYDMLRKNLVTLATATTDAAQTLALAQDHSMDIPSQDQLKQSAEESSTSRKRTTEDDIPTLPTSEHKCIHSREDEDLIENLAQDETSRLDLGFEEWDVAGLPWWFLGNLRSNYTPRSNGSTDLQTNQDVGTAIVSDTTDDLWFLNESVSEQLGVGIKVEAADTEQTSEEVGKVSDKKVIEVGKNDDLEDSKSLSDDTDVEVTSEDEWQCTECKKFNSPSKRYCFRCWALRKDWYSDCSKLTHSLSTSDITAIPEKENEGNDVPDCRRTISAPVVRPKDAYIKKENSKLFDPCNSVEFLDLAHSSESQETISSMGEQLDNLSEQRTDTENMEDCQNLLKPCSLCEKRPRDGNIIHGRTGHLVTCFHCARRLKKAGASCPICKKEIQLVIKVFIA
Target sequence (Q00987 whole entry, looked up): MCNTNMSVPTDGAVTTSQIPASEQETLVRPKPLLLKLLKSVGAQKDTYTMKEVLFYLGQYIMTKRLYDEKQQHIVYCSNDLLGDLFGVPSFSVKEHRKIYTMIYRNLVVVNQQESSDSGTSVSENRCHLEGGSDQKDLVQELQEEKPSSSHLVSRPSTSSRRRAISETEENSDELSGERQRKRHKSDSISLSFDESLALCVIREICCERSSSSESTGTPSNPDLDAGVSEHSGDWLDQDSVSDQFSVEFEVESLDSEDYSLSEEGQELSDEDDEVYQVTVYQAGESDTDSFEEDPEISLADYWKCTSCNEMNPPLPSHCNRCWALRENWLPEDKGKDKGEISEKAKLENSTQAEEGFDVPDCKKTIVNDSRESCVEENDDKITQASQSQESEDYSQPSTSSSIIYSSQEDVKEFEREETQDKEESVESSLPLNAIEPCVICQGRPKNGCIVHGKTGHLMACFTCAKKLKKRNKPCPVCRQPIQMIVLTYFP
HIF-2a conf: HIF-2a reporter inhibitor retest, confirmation, luminescence, 786-0 RCC cells; shares compounds with HIF-2a inh; HIF-2a luciferase reporter luminescence, overnight; inhibition, % at 18.8 µM; 56% of 1,800 active;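 active = mean inhibition across four replicates of at least 40 percent at the single tested concentration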
HIF-1a cs: HIF-1a luciferase reporter signal reduction – MiaPaCa-2 cells, single concentration, counter-screen for HIF-2a inhibitor project, confirmation | shares compounds with HIF-2a inh | MiaPaCa-2 HIF-1a luciferase reporter, desferoxamine, overnight | inhibition, % at 18.8 µM | 72% of 1,800 active;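 active = mean inhibition of the reporter signal across four replicates at the single tested dose of 50% or more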
Numbers stand for hits; 0 = inactive; ? = inconclusive; - = no result given. The list is not random: actives were taken first. Their share in the collection is about 2.8%.

SMILES	CF NFkB block	Peg3 prom inh-1	TRPM1 prom inh	KKLEB tox	HIF-2a inh	Shn3 3UTR inh	Peg3 prom inh-2	HIF-2a conf	HIF-1a cs	others
O=C(NCCCN1CCOCC1)c1[nH]c(C(F)(F)F)nc1-c1ccccc1	0	0	-	0	0	0	-	-	-
COc1ccc(-c2nc(-c3ccccn3)no2)cc1	0	89	87	-80	88	88	86	95	98	Mdm2-MdmX confirm=96
Cc1cc(C)c2sc(NNC(=O)c3ccc(S(=O)(=O)N4CCc5ccccc5C4)cc3)nc2c1	0	59	72	0	0	96	76	-	-	Mdm2-MdmX confirm=87
O=C(O)c1ccc(Nc2nc3ccc(Cl)cc3[nH]2)cc1	0	0	0	0	0	0	-	-	-
CN(C)CCCN(C(=O)c1ccc(S(=O)(=O)N2CCc3ccccc3C2)cc1)c1nc2ccc(F)cc2s1	0	104	73	0	73	0	92	0	103
OCCCn1c(CCNc2nc(-c3ccc(Cl)cc3)cs2)nc2cc(C(F)(F)F)ccc21	0	0	0	0	0	0	-	-	-
CCN(CC)C(=O)[C@H]1CC(CC(=O)NCc2cccc(C(F)(F)F)c2)C(=O)N2CCc3c([nH]c4ccc(OC)cc34)[C@]12C (stereo partly drawn)	0	0	0	0	0	0	-	-	-
Nc1cc2c3c(cccc3c1)C(=O)N(CCN1CCCC1)C2=O	0	107	90	0	54	0	95	0	102
CC1CCN(C(=O)C(=O)Nc2sc3c(c2C(N)=O)CC(C)(C)OC3)CC1	0	0	0	0	0	0	-	-	-
COc1ccc2sc(N(CCCN(C)C)C(=O)c3ccc(S(=O)(=O)N4CCc5ccccc5C4)cc3)nc2c1	74	101	85	-98	82	0	98	0	106	Mdm2-MdmX confirm=95
CN(C)CC1CCCCC1OC(=O)c1ccc(S(=O)(=O)N(C)c2ccccc2)cc1 (stereo not drawn)	0	0	0	0	0	0	-	-	-
Cc1c(C(=O)N2CCNCC2)oc2ccccc12	0	0	0	0	0	0	-	-	-
Cc1ccc(/C=C/C(=O)Nc2ccc(S(=O)(=O)Nc3onc(C)c3C)cc2)cc1	0	0	0	0	0	0	-	-	-
CC(=O)c1ccc(N2CCN(C(=O)CCC(=O)Nc3ccc4nc(N5CCN(C)CC5)cc(C)c4c3)CC2)cc1	0	0	0	0	0	0	-	-	-
Cc1csc(SC(C)c2nc3scc(-c4ccccc4)c3c(=O)[nH]2)n1 (stereo not drawn)	0	0	0	0	0	0	-	-	-
COc1ccccc1C(NC(C)=O)c1cc(Cl)c2cccnc2c1O (stereo not drawn)	0	0	0	0	0	?	-	-	-
CCCOc1ccc(C(=O)N(CC(C)C)c2c(N)n(Cc3ccccc3)c(=O)[nH]c2=O)cc1	0	0	0	0	0	0	-	-	-
CC(C)(C)C(=O)Nc1cc2nn(-c3ccccc3)nc2cc1Cl	0	62	85	-94	75	0	86	91	95
CCN1CCN(Cc2ccc(NC(=O)c3ccc(C)c(NC(=O)c4ccnnc4)c3)cc2C(F)(F)F)CC1	0	0	0	0	0	0	-	-	-
COc1ccc(-c2cc3nc(C)n(N)c(=O)c3s2)cc1	0	95	79	0	87	89	95	-	-	Mdm2-MdmX confirm=95
Cc1ccc2nc(-c3ccc4c(c3)OCCO4)cn2c1	0	91	84	-85	80	0	93	-	-	Mdm2-MdmX confirm=94
O=C(Nc1ccnn1C1CCN(Cc2cccc(F)c2F)CC1)C1CCCC1	0	0	0	0	0	0	-	-	-
Cc1nc2cc(-c3ccccc3)sc2c(=O)n1N	0	90	90	0	75	0	79	88	77
O=[N+]([O-])c1ccc(S(=O)(=O)c2ccccc2)nc1	108	97	94	-88	75	93	97	65	79	Mdm2-MdmX confirm=103
CCCn1c(N)c(N(CCOC)C(=O)Cc2ccc(S(=O)(=O)N3CCOCC3)s2)c(=O)[nH]c1=O	0	0	0	0	0	0	-	-	-
SMILES	CF NFkB block	Peg3 prom inh-1	TRPM1 prom inh	KKLEB tox	HIF-2a inh	Shn3 3UTR inh	Peg3 prom inh-2	HIF-2a conf	HIF-1a cs	others
CCCOc1ccc(Cc2c(O)nc(SC)[nH]c2=O)cc1	0	0	0	0	0	0	-	-	-
CN(C)S(=O)(=O)c1cccc(NC(=O)CSc2cccc3cccnc23)c1	0	102	0	0	66	0	93	75	0
CCc1ccc(C(O)c2ncc(-c3ccc(C)cc3)[nH]2)cc1 (stereo not drawn)	0	0	-	0	0	0	-	-	-
S=C(NN=C(c1ccccc1)c1ccccn1)N(Cc1ccccn1)Cc1ccccn1	0	106	83	0	49	91	101	68	100
Cc1ccccc1-c1nc(-c2ccccn2)no1	0	63	74	0	60	0	58	73	66
c1cc2c(cc1C1=NNC(=NC3CC3)SC1)OCCO2	0	93	95	0	86	0	91	94	97	Mdm2-MdmX confirm=95
C=C1CC(COc2ccc3c(C)c(Cl)c(=O)oc3c2)(c2ccccc2)OC1=O (stereo not drawn)	91	98	101	-71	85	96	98	71	105
CC1CCN(C(=O)c2[nH]cnc2C(=O)N[C@@H](C)c2ccccc2)CC1	0	0	0	0	0	0	-	-	-
O=C1c2cccc3cc([N+](=O)[O-])cc(c23)C(=O)N1CCN1CCCC1	0	112	84	0	0	94	99	-	-	Mdm2-MdmX confirm=101
O=S(=O)(Nc1cccc2ncccc12)c1cccs1	0	103	84	0	65	94	97	-	-	Mdm2-MdmX confirm=103
O=C(c1cc(Cl)nc2ccccc12)N1CCN(S(=O)(=O)c2cccc(F)c2)CC1	0	0	0	0	0	0	-	-	-
CCN(CC)S(=O)(=O)c1ccc(N2CCN(CCOc3ccc(OC)cc3)CC2)nc1	0	0	0	0	0	0	-	-	-
COC(=O)Cc1[nH]n(-c2nc3ccccc3s2)c(=O)c1C(C)=Nc1ccc(Cl)cc1	0	94	80	0	85	0	94	93	102

Compound activity from PubChem BioAssay.
